Experimental findings from PubChem BioAssay AID652039 (The Scripps Research Institute Molecular Screening Center, 2013) are described below.

Out of some 370,000 compounds screened, about 3,300 (0.89%) were called active. The sample as a whole holds a higher share of actives than the screen did. A number with no mark means an inactive call.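 The calls were made as follows: active = activation above the mean of all tested compounds plus 3 SD, computed per campaign excluding outliers beyond control limits (cut at about 13% in these data); inactive = the rest.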

In the assay the target is Kallikrein-7 (Homo sapiens) (UniProt P49862). Put plainly: proKLK7 zymogen activators, primary screen, biochemical, fluorescence intensity (AID 652039). The settings on record: purified proKLK7, EDANS-DABCYL substrate fluorescence; at 7 µM; stronger effect = higher value; 100% is mature enzyme control, 0% vehicle.
Sequence of Kallikrein-7 (Homo sapiens) (P49862 whole entry, looked up): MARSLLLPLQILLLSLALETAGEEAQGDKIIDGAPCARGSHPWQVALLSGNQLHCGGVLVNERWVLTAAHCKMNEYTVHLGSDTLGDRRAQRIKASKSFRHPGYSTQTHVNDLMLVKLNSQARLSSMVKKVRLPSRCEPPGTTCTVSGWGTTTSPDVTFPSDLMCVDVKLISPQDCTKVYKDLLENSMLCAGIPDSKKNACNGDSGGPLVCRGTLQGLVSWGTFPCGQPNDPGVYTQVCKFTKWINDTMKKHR
With `C[C@H](C(=O)N(C)c1ccccc1)[C@@H](O)c1ccc(Cl)cc1`, the activation is 0.11%.

With `COc1cc2c(cc1OC)CC1(CCCCC1)N=C2`, the activation was 165% (active).

In the case of `CC(=O)Nc1cc(-c2ccccc2F)cn2c(-c3cccc(C(F)(F)F)c3)cnc12`, the activation was -0.51%.

As to `CN(CCNC(=O)c1cc2c(-c3ccccc3F)nn(C)c2s1)C1CCCCC1`, the activation was -1.03%.

`Cc1ccc(-c2nc(C3CCCN(S(=O)(=O)c4ccc(Br)s4)C3)no2)cc1` (configuration not stated): the activation was 0.38%.

On to `COc1ccc(CN2C/C(=C/c3ccccc3)N3C(=O)C[C@@H](c4ccccc4)N=C23)c(OC)c1`, for which the activation is -0.63%.

Consider `CC1(C)Oc2ccc3ccc(=O)oc3c2/C(=N/O)C1=O`, for which the activation is 206% (active).

For `Cc1ccccc1CN1CCCCC(NC(=O)Nc2ccccc2F)C1=O` (configuration not stated), the activation is 0.62%.

With `COc1cc2c(cc1OC)C(C(C)C)=NC(C)(C)C2`, the activation is 85.2% (active).

With `CCC(c1nnnn1Cc1ccco1)N(CCc1ccccc1)Cc1cc2ccc(OC)cc2[nH]c1=O` (configuration not stated), the activation was 21.6% (active).

Take `CCOC(=O)[C@]12CCCC3=C1N(CCC3)C(=O)[C@@H](CC(=O)NCC13CC4CC(CC(C4)C1)C3)C2`: the activation was 0.33%.

Regarding `Cc1ccc(OCc2nnc(NC(=O)OCC(C)C)s2)cc1`, the activation is -0.08%.

Regarding `C=CCN1CN(S(=O)(=O)c2ccc(OC)cc2)c2nc3ccccc3nc21`, the activation was 2.35%.

For `COc1ccc(/C=C2\CC3(OC(C)=O)CCCN2C3)cc1` (configuration not stated), the activation was 0.04%.

In the case of `N#Cc1ccccc1OC[C@@H](O)CN1CCC(C(O)(c2ccccc2)c2ccccc2)CC1`, the activation is 0.62%.

Take `Cc1ccc(-n2nc(-c3ccco3)cc2C(=O)NCc2cccnc2)cc1`: the activation is 0.09%.

Consider `O=C(CSc1nc2ccccc2nc1N1CCCCC1)N1CCN(S(=O)(=O)c2cccc([N+](=O)[O-])c2)CC1`, for which the activation is 0.08%.

Consider `Clc1ccc(C(Cn2ccnc2)OCc2ccsc2Cl)c(Cl)c1` (configuration not stated), for which the activation was 0.44%.

For `O=C(NCc1cccnc1)c1cc(S(=O)(=O)N2CCOCC2)c(Cl)cc1Cl`, the activation is -0.01%.

Regarding `COc1cccc(CSc2nnc(-c3cccnc3)n2Cc2ccccc2)c1`, the activation is -0.18%.

For `CC(=O)OC12CCCN(C1)/C(=C/c1ccncc1)C2` (configuration not stated), the activation was 0.51%.

Consider `CCN(CC(=O)Nc1c(F)cccc1F)C(=O)c1ccc(-c2ccccc2)cc1`, for which the activation was 0.37%.

Take `CC(CCN1CCC(C(O)(c2ccccc2)c2ccccc2)CC1)Oc1ccc([N+](=O)[O-])cc1Cl` (configuration not stated): the activation was -0.54%.

Turning to `O=C(c1ccccc1)c1ccc(-c2ccccc2C(=O)NC2CCCCN(Cc3ccc(Cl)cc3)C2=O)cc1` (configuration not stated), the activation was -0.04%.

For the compound `COc1ccc(C(=O)N2CCCN(C)CC2)c(OC)c1`, the activation is -0.04%.

For the compound `COC(=O)c1ccc(C(=O)OC)c(NC(=S)N2CCCCC2)c1`, the activation is -1.87%.

`COc1ccccc1C(=O)Nc1cccc(C(=O)N2CCOCC2)c1`: the activation is 0.2%.

Turning to `Cc1ccccc1Nc1c(-c2ccccc2)nc2ncccn12`, the activation was 0.74%.

With `CN(C)c1ccc(NC(=O)NC2CCCCN(Cc3ccc(Cl)cc3)C2=O)cc1` (configuration not stated), the activation was 0.67%.

For the compound `CCOC(=O)c1ccc(N2C(=O)CC(N(C)Cc3ccccc3)C2=O)cc1` (configuration not stated), the activation was 0.66%.

With `CC(C)Nc1ncnc2c1nnn2Cc1ccccc1`, the activation was 0.3%.

Turning to `O=C(c1cccnc1)N(c1cc2sc(=O)oc2c2ccccc12)S(=O)(=O)c1ccccc1`, the activation is -0.78%.

`Cc1cccc(NC(=O)C[C@H]2CC[C@H]3[C@@H](COc4ccc(NC(=O)Nc5ccccc5)cc4C(=O)N3C)O2)c1`: the activation was 0.42%.

Turning to `CCN(CC)CCCC(C)n1c2nc(=O)[nH]c(=O)c-2nc2cc(Cl)ccc21` (configuration not stated), the activation is 75.5% (active).

Regarding `COc1ccc2c(c1)CN1CN(CCc3ccccc3)S(=O)(=O)CC21` (configuration not stated), the activation was -0.32%.

As for `C=CCN1[C@@H](Cc2ccccc2)COc2cccc(N3CCSCC3)c2S1(=O)=O`, the activation is 0.85%.

Regarding `CCOc1ccccc1C1C(C(=O)OC)=CN(C)C=C1C(=O)OC`, the activation is 46.1% (active).

`CC(=O)N1CCN(Cc2cc(=O)oc3cc(C)ccc23)CC1`: the activation was 0.22%.

Turning to `COc1ccccc1CCNC(=O)C1CCN(c2nc(C)cc(C)n2)CC1`, the activation was -0.66%.

In the case of `C=CCN1C(=O)[C@@H](CC(=O)NCC2CCCCC2)[C@]2(C(=O)OC)CCCCC=C12`, the activation was 0.16%.

For `Cc1ccccc1NC(=O)Cn1nnc(-c2ccccc2F)n1`, the activation is -0.28%.

For the compound `COc1ccc2c(c1)CCc1cn3ncc(C#N)c3nc1-2`, the activation was 47% (active).

As to `C=CCN1C(=O)[C@@H](CC(=O)N2CCN(C(=O)OCC)CC2)[C@]2(C(=O)OCC)CCCCC/C=C/12`, the activation was 0.05%.

As for `O=C(c1cccc(N2CCCC2=O)c1)N1CCOCC1`, the activation was -0.32%.

Regarding `CCn1c2ccccc2c2cc(NC(=O)CSc3nnc(-c4ccccc4)n3-c3ccc(C)cc3)ccc21`, the activation was -0.54%.

For `CCOC(=O)C1=C(O)/C(=C/c2ccc(OCC(=O)Nc3ccc(C)cc3)cc2)N=C1C`, the activation is 31.9% (active).

Regarding `N#CCC[C@H]1CC[C@]2(CCCN(Cc3ccc(Cl)cc3)C2)O1`, the activation is 0.36%.

Consider `O=S1(=O)c2c(cccc2N2CC[C@H](O)C2)O[C@@H]2CCN1C2`, for which the activation was -0.53%.

In the case of `Nc1[nH]c(/C=C2/CCCCC2n2[nH]c(=O)n(-c3ccccc3)c2=O)c(Cc2ccccc2)[n+]1Cc1ccccc1` (configuration not stated), the activation was -0.08%.

In the case of `COc1cccc(/C=C/C(=O)Nc2ccc3c(c2)OCCO3)c1`, the activation is -0.23%.

Turning to `Cc1nc(Nc2ccc(S(=O)(=O)N3CCCC3)cc2)c2nnn(Cc3ccccc3)c2n1`, the activation is -0.11%.

As to `CCOc1ccccc1NC(=O)NC1CCCCCCC1`, the activation is 0.05%.

Take `COc1ccc(-c2cc3ccc(OCc4nn[nH]n4)cc3oc2=O)cc1`: the activation is 75.6% (active).

Take `CCC1=C(C(=O)OC)C(c2cc(OC)ccc2OC)C(C#N)=C(N)O1` (configuration not stated): the activation was 15.6% (active).

As to `CCCCC(=O)Nc1ccc(C(=O)NCCCn2ccnc2)cc1`, the activation was 0%.

Regarding `Cc1c(C)c2c(OCC(=O)N[C@@H](C(=O)O)c3ccccc3)cc3c(c2oc1=O)CCC(C)(C)O3`, the activation was 39.6% (active).

With `CCc1ccc(-c2cc(C(=O)NCc3ccco3)c3ccccc3n2)s1`, the activation was 41.4% (active).

Turning to `CCOC(=O)[C@]12CCCC=C1N(Cc1ccc(OC)cc1)C(=O)[C@@H]2CC(=O)N1CCOCC1`, the activation is -0.23%.

For the compound `Cc1ccc(-n2c(COc3ccccc3)nnc2SCC(=O)Nc2ccc3c(c2)OCCO3)cc1`, the activation is 0.98%.

Consider `CCCc1cc(=O)oc2c(C)c(OCC(=O)Nc3ccccn3)ccc12`, for which the activation was -0.69%.

Turning to `COc1cc(/C=C/C(=O)Nc2ccc(OC)c(S(=O)(=O)N3CCOCC3)c2)ccc1OCC#N`, the activation is 40.2% (active).

Take `Cc1ccc(-c2nnc(SCC(=O)Nc3ccc(Oc4ccccc4)cc3)n2Cc2ccco2)cc1`: the activation is -0.21%.

Take `CCCCNC(=O)C[C@@H]1C(=O)N(CCc2ccc(Cl)cc2)C2=CCCC[C@]21C(=O)OCC`: the activation is 0.21%.

As to `CCN1CCCC1CNC(=O)c1cc2cc(OC)c(OC)cc2[nH]1` (configuration not stated), the activation was 17.5% (active).

On to `O=C(O)c1ccc2c(c1)C(=O)N(c1ccc(/C=C/C(=O)c3ccccc3)cc1)C2=O`, for which the activation was 108% (active).

As for `CN1C(=O)c2cc(NS(C)(=O)=O)ccc2OC[C@@H]2O[C@@H](CC(=O)NCc3ccc(-c4ccccc4)cc3)CC[C@H]21`, the activation was -0.3%.

Consider `COc1cccc(-c2coc3cc4oc(=O)c(CC(=O)O)c(C)c4cc23)c1`, for which the activation is 0.62%.

Consider `Cc1cc(C)c2nc3nc(C)cc(C)c3c(N)c2c1`, for which the activation was 52.6% (active).

On to `CCCCOCCCNC(=O)C[C@H]1C[C@@]2(C(=O)OC)C(=C[C@H](C(C)(C)C)O[C@@H]2C)N(CCc2ccc(OC)c(OC)c2)C1=O`, for which the activation is -0.83%.

For the compound `COc1ccc([C@H]2OC(=O)C[C@H]2C(=O)N2CCN(c3ccccc3F)CC2)cc1OC`, the activation is -0.74%.

As for `CCCOc1ccc2c3c(c(=O)oc2c1OCCC)CCC3`, the activation is -1.41%.

For `O=C(C1CCN(S(=O)(=O)c2ccccc2)CC1)N1CCN(C2CCCCC2)CC1`, the activation was 0.53%.

With `COC(=O)c1cc(C(=O)OC)cc(N2C(=O)CC(N3CCN(c4ccccc4)CC3)C2=O)c1` (configuration not stated), the activation is -0.42%.

As for `Cc1[nH]c(=O)c(C(=O)/C=C/c2ccccc2)c2c1CCCC2`, the activation is -0.01%.

In the case of `CCC(=O)Nc1ccc2nn(-c3ccc(F)cc3)nc2c1`, the activation was 7.33%.

Consider `COc1cccc(C(=O)Nc2cc3c(cc2Br)OCCCO3)c1`, for which the activation was -0.41%.

Turning to `COC(=O)[C@]12C[C@H](CC(=O)N3CCN(C(=O)C4CC4)CC3)C(=O)N(Cc3ccc4c(c3)OCO4)C1=C[C@H](C(C)(C)C)O[C@@H]2C`, the activation is 0.05%.

As for `O=C(CSc1nnc(-c2ccccn2)n1-c1ccccc1)Nc1ccc2cn[nH]c2c1`, the activation was 0.28%.

For `Cc1ccc(S(=O)(=O)c2cc3c(=O)n4cccc(C)c4nc3n(CCc3ccccc3)c2=N)cc1C`, the activation was 0.37%.

For the compound `O=C(N1CCOCC1)N1CC[C@H]2[C@H](CCCN2Cc2ccc(F)cc2)C1`, the activation was 0.18%.

For `COc1cc(NC(=O)C2CCCN(S(=O)(=O)c3ccc(C(C)(C)C)cc3)C2)cc(OC)c1` (configuration not stated), the activation was 0.22%.

On to `COc1ccc(OCC(=O)N2CCN(C(=O)c3cccs3)CC2)cc1`, for which the activation was 0.07%.

Take `COc1ccc(CCNC(=O)COc2cc(C)cc3oc(=O)c(C)c(C)c23)cc1OC`: the activation was -0.02%.

In the case of `CCS(=O)(=O)Nc1cc(C(=O)OC)ccc1C(=O)OC`, the activation was 21.6% (active).

With `Cc1cc(S(=O)(=O)c2cc3ccc(O)c(C)c3oc2=O)ccc1F`, the activation is 22.6% (active).

Take `Cc1cc(OCC(=O)NCC(O)c2ccccc2)c2c(C)c(C)c(=O)oc2c1` (configuration not stated): the activation is 0.58%.

As for `Cc1ccc(C(=O)C2CCN(CC(=O)NCCC(C)C)CC2)cc1`, the activation was 1.04%.
